Results reported in PubChem BioAssay AID2563 (Broad Institute, 2010).
The whole screen tested about 290,000 compounds, of which about 800 (0.28%) were called active.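 How the source made its calls: active means fall in fluorescence gain of 50% or more versus controls, with final raw signal at or below 3038400; inconclusive means same 50% fall but final raw signal above 3038400; inactive means fall in fluorescence gain under 50%.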 The entries come from a sample that favours actives as a whole.

These compounds were tested against CAAX prenyl protease 2 (Saccharomyces cerevisiae (strain ATCC 204508 / S288c)) (UniProt Q03530) (assay: blockers of Rce1 CaaX peptide cleavage – biochemical, fluorescence, cell-free homogeneous, primary screen (AID 2563)). Conditions: yeast membranes, quenched prenylated peptide cleavage fluorescence.
CAAX prenyl protease 2 (Saccharomyces cerevisiae (strain ATCC 204508 / S288c)), sequence (Q03530 whole entry, looked up): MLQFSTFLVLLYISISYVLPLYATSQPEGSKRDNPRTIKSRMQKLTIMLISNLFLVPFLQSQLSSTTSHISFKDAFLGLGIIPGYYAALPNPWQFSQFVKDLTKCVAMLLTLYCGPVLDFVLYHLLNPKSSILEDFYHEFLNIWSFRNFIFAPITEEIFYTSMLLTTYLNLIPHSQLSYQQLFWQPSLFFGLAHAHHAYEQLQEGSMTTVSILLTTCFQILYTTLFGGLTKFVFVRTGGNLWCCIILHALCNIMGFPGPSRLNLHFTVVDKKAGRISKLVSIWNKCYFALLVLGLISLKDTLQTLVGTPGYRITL

Row | Structure (SMILES) | outcome
1 | CCOC(=O)c1c(N)n(CCN2CCOCC2)c2nc3ccccc3nc12 | inactive
2 | CCOC(=O)c1c(N)n(Cc2ccccc2)c2nc3ccccc3nc12 | inactive
3 | COc1cc(Cn2c(N)c(C(=O)NCc3ccco3)c3nc4ccccc4nc32)cc(OC)c1OC | active
4 | COC(=O)C1=C(c2cc3ccccc3s2)C[C@@H]2CC[C@H]1N2C(=O)NCCO | inactive
5 | Cc1cc(N2C(=O)C3CCCN3C2c2ccc(Cl)c(Cl)c2)no1 (stereo not given) | inactive
